# Reference: the supplement of paper PMC8728848
# This excerpt belongs to a sample that is enriched for the strongest signals.
# B1: LecRKVI.2 (protein)
# chain: RTTTNFAFRGFNGNQSKIRIEGAAMIKPDGLLRLTDRKSNVTGTAFYHKPVRLLNRNSTNVTIRSFSTSFVFVIIPSSSSNKGFGFTFTLSPTPYRLNAGSAQYLGVFNKENNGDPRNHVFAVEFDTVQGSRDDNTDRIGNDIGLNYNSRTSDLQEPVVYYNNDDHNKKEDFQLESGNPIQALLEYDGATQMLNVTVYPARLGFKPTKPLISQHVPKLLEIVQEEMYVGFTASTGKGQSSAHYVMGWSFSSGGERPIADVLILSELPPPPPNKAKKEGLNS
# How the values were obtained:
# Experiment in all cases: glycan array binding signal (z-score within array); higher = stronger binding
# Conditions in all cases: glycan notation: IUPAC condensed, linker removed
# [1] = target: Fuc(a1-2)Gal(b1-3)GalNAc(b1-3)Gal(a1-4)Gal(b1-4)Glc
# How it was run: (§1)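 Glycan array data were curated from 3228 arrays in the Consortium for Functional Glycomics database and kept only where the protein sequence was available. Glycan names were converted to IUPAC-condensed notation, and columns mapping to the same glycan were averaged. The binding signal is a within-array Z-score, averaged across arrays of the same protein sequence at different concentrations or buffers and across linkers. Negative Z-scores can be read as non-binding.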
# [2] = target: Fuc(a1-2)Gal(b1-3)GlcNAc6S
# How it was run: as §1
# [3] = target: Fuc(a1-2)Gal(b1-3)[Fuc(a1-4)]GlcNAc
# How it was run: as §1
# [4] = target: Fuc(a1-2)Gal(b1-3)[Fuc(a1-4)]GlcNAc(b1-3)[Gal(b1-4)GlcNAc(b1-6)]Gal(b1-4)Glc
# How it was run: as §1
# [5] = target: Fuc(a1-2)Gal(b1-4)GlcNAc(b1-2)Man(a1-3)[Fuc(a1-2)Gal(b1-4)GlcNAc(b1-2)Man(a1-6)]Man(b1-4)GlcNAc(b1-4)GlcNAc
# How it was run: as §1
# [6] = target: Fuc(a1-2)Gal(b1-4)[Fuc(a1-3)]GlcNAc(b1-3)GalNAc
# How it was run: as §1
# [7] = target: Fuc(a1-2)Gal3S(b1-4)GlcNAc
# How it was run: as §1
# [8] = target: Fuc(a1-2)[Gal(a1-3)]Gal(b1-3)GalNAc(b1-3)Gal(a1-4)Gal(b1-4)Glc
# How it was run: as §1
# [9] = target: Fuc(a1-2)[Gal(a1-3)]Gal(b1-4)GlcNAc(b1-2)Man(a1-3)[Fuc(a1-2)[Gal(a1-3)]Gal(b1-4)GlcNAc(b1-2)Man(a1-6)]Man(b1-4)GlcNAc(b1-4)GlcNAc
# How it was run: as §1
# [10] = target: Fuc(a1-2)[GalNAc(a1-3)]Gal(b1-4)GlcNAc(b1-2)Man(a1-3)[Fuc(a1-2)[GalNAc(a1-3)]Gal(b1-4)GlcNAc(b1-2)Man(a1-6)]Man(b1-4)GlcNAc(b1-4)GlcNAc
# How it was run: as §1
# [11] = target: Fuc(a1-3)[Gal(b1-4)]GlcNAc(b1-6)GalNAc
# How it was run: as §1
# [12] = target: Gal(a1-3)Gal(b1-4)GlcNAc(b1-2)Man(a1-3)[Gal(a1-3)Gal(b1-4)GlcNAc(b1-2)Man(a1-6)]Man(b1-4)GlcNAc(b1-4)GlcNAc
# How it was run: as §1
# [13] = target: Gal(a1-3)[Gal(a1-4)]Gal(b1-4)GlcNAc
# How it was run: as §1
# [14] = target: Gal(a1-4)Gal(b1-3)GlcNAc(b1-2)Man(a1-3)[Gal(a1-4)Gal(b1-3)GlcNAc(b1-2)Man(a1-6)]Man(b1-4)GlcNAc(b1-4)GlcNAc
# How it was run: as §1
# Gal(b1-4)Gal = target: Gal(b1-4)Gal
# How it was run: as §1
# [15] = target: Gal(b1-4)GlcNAc(b1-2)[Gal(b1-4)GlcNAc(b1-4)]Man(a1-3)[GlcNAc(b1-4)][Gal(b1-4)GlcNAc(b1-2)Man(a1-6)]Man(b1-4)GlcNAc(b1-4)GlcNAc
# How it was run: as §1
# [16] = target: Gal(b1-4)GlcNAc(b1-3)Gal(b1-3)GalNAc
# How it was run: as §1
# [17] = target: Gal(b1-4)GlcNAc(b1-3)Gal(b1-4)Glc
# How it was run: as §1
# [18] = target: Gal(b1-4)GlcNAc(b1-3)Gal(b1-4)GlcNAc(b1-2)Man(a1-3)[Gal(b1-4)GlcNAc(b1-3)Gal(b1-4)GlcNAc(b1-2)Man(a1-6)]Man(b1-4)GlcNAc(b1-4)[Fuc(a1-6)]GlcNAc
# How it was run: as §1
# [19] = target: Gal(b1-4)GlcNAc(b1-3)Gal(b1-4)GlcNAc(b1-3)Gal(b1-4)GlcNAc(b1-2)Man(a1-3)[Gal(b1-4)GlcNAc(b1-3)Gal(b1-4)GlcNAc(b1-3)Gal(b1-4)GlcNAc(b1-2)Man(a1-6)]Man(b1-4)GlcNAc(b1-4)GlcNAc
# How it was run: as §1
# [20] = target: Gal(b1-4)GlcNAc(b1-3)Gal(b1-4)GlcNAc(b1-3)Gal(b1-4)GlcNAc(b1-3)Gal(b1-4)GlcNAc(b1-3)Gal(b1-4)GlcNAc(b1-2)[Gal(b1-4)GlcNAc(b1-3)Gal(b1-4)GlcNAc(b1-3)Gal(b1-4)GlcNAc(b1-3)Gal(b1-4)GlcNAc(b1-3)Gal(b1-4)GlcNAc(b1-6)]Man(a1-6)[Gal(b1-4)GlcNAc(b1-3)Gal(b1-4)GlcNAc(b1-3)Gal(b1-4)GlcNAc(b1-3)Gal(b1-4)GlcNAc(b1-3)Gal(b1-4)GlcNAc(b1-2)Man(a1-3)]Man(b1-4)GlcNAc(b1-4)[Fuc(a1-6)]GlcNAc
# How it was run: as §1
# [21] = target: Gal(b1-4)GlcNAc(b1-3)GalNAc
# How it was run: as §1
# [22] = target: Gal(b1-4)GlcNAc(b1-6)[Gal(b1-3)]GalNAc
# How it was run: as §1
# Gal4S6S(b1-4)GlcNAc = target: Gal4S6S(b1-4)GlcNAc
# How it was run: as §1
# GalNAc(a1-3)Gal = target: GalNAc(a1-3)Gal
# How it was run: as §1
# GlcNAc(b1-3)Fuc = target: GlcNAc(b1-3)Fuc
# How it was run: as §1
# [23] = target: GlcNAc(b1-3)Gal(b1-4)GlcNAc(b1-3)Gal(b1-4)GlcNAc
# How it was run: as §1
# [24] = target: GlcNAc(b1-3)[GlcNAc(b1-4)][GlcNAc(b1-6)]GlcNAc
# How it was run: as §1
# [25] = target: GlcNAc(b1-4)Gal(b1-4)GlcNAc
# How it was run: as §1
# GlcNAc(b1-4)GlcNAc = target: GlcNAc(b1-4)GlcNAc
# How it was run: as §1
# [26] = target: GlcNAc(b1-4)GlcNAc(b1-4)GlcNAc
# How it was run: as §1
# Kdn(a2-3)Gal(b1-4)GlcNAc = target: Kdn(a2-3)Gal(b1-4)GlcNAc
# How it was run: as §1
# [27] = target: Man(a1-3)[Man(a1-6)]Man(b1-4)GlcNAc(b1-4)GlcNAc
# How it was run: as §1
# MurNAc(b1-4)GlcNAc = target: MurNAc(b1-4)GlcNAc
# How it was run: as §1
# [28] = target: Neu5Ac(a2-3)Gal(b1-3)GalNAc
# How it was run: as §1
# [29] = target: Neu5Ac(a2-3)Gal(b1-3)GlcNAc(b1-2)Man
# How it was run: as §1
# [30] = target: Neu5Ac(a2-3)Gal(b1-3)GlcNAc(b1-2)Man(a1-3)[GlcNAc(b1-4)][Neu5Ac(a2-3)Gal(b1-3)GlcNAc(b1-2)Man(a1-6)]Man(b1-4)GlcNAc(b1-4)GlcNAc
# How it was run: as §1
# [31] = target: Neu5Ac(a2-3)Gal(b1-3)[Fuc(a1-4)]GlcNAc
# How it was run: as §1
# [32] = target: Neu5Ac(a2-3)Gal(b1-3)[Fuc(a1-4)]GlcNAc(b1-3)Gal(b1-4)[Fuc(a1-3)]GlcNAc
# How it was run: as §1
# [33] = target: Neu5Ac(a2-3)Gal(b1-3)[GlcNAc(b1-6)]GalNAc
# How it was run: as §1
# [34] = target: Neu5Ac(a2-3)Gal(b1-4)GlcNAc(b1-2)Man
# How it was run: as §1
# [35] = target: Neu5Ac(a2-3)Gal(b1-4)GlcNAc(b1-3)Gal
# How it was run: as §1
# [36] = target: Neu5Ac(a2-3)Gal(b1-4)GlcNAc(b1-3)Gal(b1-4)GlcNAc
# How it was run: as §1
# [37] = target: Neu5Ac(a2-3)Gal(b1-4)[Fuc(a1-3)]GlcNAc(b1-6)[Gal(b1-3)]GalNAc
# How it was run: as §1
# [38] = target: Neu5Ac(a2-6)Gal(b1-4)GlcNAc(b1-2)Man(a1-3)[Gal(b1-4)GlcNAc(b1-2)Man(a1-6)]Man(b1-4)GlcNAc(b1-4)GlcNAc
# How it was run: as §1
# [39] = target: Neu5Ac(a2-6)Gal(b1-4)GlcNAc(b1-2)Man(a1-3)[GlcNAc(b1-2)Man(a1-6)]Man(b1-4)GlcNAc(b1-4)GlcNAc
# How it was run: as §1
# [40] = target: Neu5Ac(a2-6)Gal(b1-4)GlcNAc(b1-2)Man(a1-3)[Neu5Ac(a2-6)Gal(b1-4)GlcNAc(b1-2)Man(a1-6)]Man(b1-4)GlcNAc(b1-4)GlcNAc
# How it was run: as §1
# [41] = target: Neu5Ac(a2-6)Gal(b1-4)GlcNAc(b1-3)Gal(b1-4)GlcNAc(b1-2)Man(a1-3)[Neu5Ac(a2-6)Gal(b1-4)GlcNAc(b1-3)Gal(b1-4)GlcNAc(b1-2)Man(a1-6)]GalNAc
# How it was run: as §1
# [42] = target: Neu5Ac(b2-6)Gal(b1-4)GlcNAc
# How it was run: as §1
# [43] = target: Neu5Gc(a2-6)Gal(b1-4)GlcNAc
# How it was run: as §1
# [44] = target: Neu5Gc(a2-8)Neu5Gc(a2-3)Gal(b1-4)GlcNAc
# How it was run: as §1
binder,measurement,setting,value
B1,glycan array binding signal (z-score),[1],-0.133
same,glycan array binding signal (z-score),[2],-0.436
same,glycan array binding signal (z-score),[3],-0.312
same,glycan array binding signal (z-score),[4],-0.205
same,glycan array binding signal (z-score),[5],3.27
same,glycan array binding signal (z-score),[6],4.76
same,glycan array binding signal (z-score),[7],-0.468
same,glycan array binding signal (z-score),[8],-0.403
same,glycan array binding signal (z-score),[9],0.276
same,glycan array binding signal (z-score),[10],4.57
same,glycan array binding signal (z-score),[11],3.86
same,glycan array binding signal (z-score),[12],3.09
same,glycan array binding signal (z-score),[13],-0.211
same,glycan array binding signal (z-score),[14],5.85
same,glycan array binding signal (z-score),Gal(b1-4)Gal,-0.396
same,glycan array binding signal (z-score),[15],-0.319
same,glycan array binding signal (z-score),[16],-0.047
same,glycan array binding signal (z-score),[17],-0.296
same,glycan array binding signal (z-score),[18],3.44
same,glycan array binding signal (z-score),[19],6.91
same,glycan array binding signal (z-score),[20],0.566
same,glycan array binding signal (z-score),[21],-0.373
same,glycan array binding signal (z-score),[22],1.83
same,glycan array binding signal (z-score),Gal4S6S(b1-4)GlcNAc,-0.352
same,glycan array binding signal (z-score),GalNAc(a1-3)Gal,3.89
same,glycan array binding signal (z-score),GlcNAc(b1-3)Fuc,-0.233
same,glycan array binding signal (z-score),[23],-0.415
same,glycan array binding signal (z-score),[24],-0.429
same,glycan array binding signal (z-score),[25],-0.256
same,glycan array binding signal (z-score),GlcNAc(b1-4)GlcNAc,-0.232
same,glycan array binding signal (z-score),[26],-0.408
same,glycan array binding signal (z-score),Kdn(a2-3)Gal(b1-4)GlcNAc,-0.49
same,glycan array binding signal (z-score),[27],-0.376
same,glycan array binding signal (z-score),MurNAc(b1-4)GlcNAc,-0.279
same,glycan array binding signal (z-score),[28],-0.423
same,glycan array binding signal (z-score),[29],-0.335
same,glycan array binding signal (z-score),[30],-0.407
same,glycan array binding signal (z-score),[31],-0.318
same,glycan array binding signal (z-score),[32],-0.388
same,glycan array binding signal (z-score),[33],-0.402
same,glycan array binding signal (z-score),[34],-0.25
same,glycan array binding signal (z-score),[35],-0.323
same,glycan array binding signal (z-score),[36],-0.162
same,glycan array binding signal (z-score),[37],3.09
same,glycan array binding signal (z-score),[38],0.37
same,glycan array binding signal (z-score),[39],-0.274
same,glycan array binding signal (z-score),[40],0.07
same,glycan array binding signal (z-score),[41],3.81
same,glycan array binding signal (z-score),[42],-0.393
same,glycan array binding signal (z-score),[43],-0.356
same,glycan array binding signal (z-score),[44],-0.395
